KB-3-1 cytotox: qHTS assay for MDR1-selective chemotherapeutics: Primary screen using the parental adenocarcinoma cell KB-3-1 | KB-3-1 viability, CellTiter-Glo ATP luminescence, 72 h | Potency, µM (doses to about 46.1 µM), most hits filed as cytotoxic | hit rate 1.4% among 400,000; note: nearly all actives have a fitted effect of over 60% in size
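Parental KB-3-1 viability, qHTS format: 72 h compound exposure, 37 °C; CellTiter-Glo; media-only wells and DMSO plates as controls; concentration-effect fits on corrected data.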
KB-V1 MDR tox: qHTS assay for MDR1-selective chemotherapeutics: Primary screen using the drug-selected MDR subline cells KB-V1. KB-V1 MDR cells viability, CellTiter-Glo, 72 h. Potency, µM (highest dose often 46.1 µM), usual class: cytotoxic. hit rate 3.4% among 400,000. AID 1347076, 2019; note: nearly all actives have a fitted effect of over 60% in size
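Readout: CellTiter-Glo luminescence, 10 min after addition. Cells: KB-V1 MDR subline, 72 h at 37 degrees C with compound. Analysis: corrected, normalized data fitted to concentration-effect curves.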
HT1080-NT tox: qHTS for induction of synthetic lethality in tumor cells producing 2HG: qHTS for the HT-1080-NT fibrosarcoma cell line. HT-1080-NT fibrosarcoma viability, CellTiter-Glo ATP luminescence, 48 h. Potency, µM (doses to about 46.1 µM), for the others: top-dose activity, negative = less viability, actives largely listed as cytotoxic. hit rate 1.6% among 360,000. AID 686970, 2013;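 note: NT is the 2HG producing partner of a matched IDH1 knockdown line; 0% = DMSO-treated cells and -100% = media-only wells without cells; nearly all actives have a fitted effect of over 55% in size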
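750 cells/well, RPMI + 5% FBS; 2 h settle, compound pin-transfer, 48 h at 37 degrees C. CellTiter-Glo 10 min RT, luminescence. Normalized to DMSO and media-only wells.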
HT1080 IDH1KD tx: qHTS for induction of synthetic lethality in tumor cells producing 2HG: qHTS for the HT-1080-IDH1KD cell line | HT-1080 IDH1 knockdown viability, ATP luminescence, 48 h | Potency, µM (top dose mostly 46.1 µM), for inactives: at the highest dose activity, negative = toxicity, usual class: cytotoxic | hit rate 2% among 360,000;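 note: 0% = DMSO wells and -100% = cell-free medium wells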
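Assay cells: HT-1080 with IDH1 knockdown, 750 per well, RPMI/5% FBS. Exposure: 48 h at 37 °C following 2 h pre-incubation. Read: CellTiter-Glo luminescence; fitted concentration-response, curve class assigned.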
Numbers without * were called inactive; i = inactive; ? = inconclusive; nt = not tested or not shown; ! = repeats disagree; [ ] = remark or other dose. The list is not random: actives were taken first. Their share in the collection is about 5.7%. Calls come from the whole dose curve; as a rule, active = well fitted curve in the direction sought with a large enough effect; inconclusive = small, poorly fitted or top-dose-only effect, or another doubt; inactive = no such curve, though single readings can be large; an effect the other way counts as inactive or inconclusive. Unless noted, % is set by controls: 0 for no effect and ±100 for the full control effect; potency is the fitted concentration of half-maximal effect.

SMILES	KB-3-1 cytotox	KB-V1 MDR tox	HT1080-NT tox	HT1080 IDH1KD tx
COc1ccc(C(=O)CN2C(=O)N(c3cc(C)cc(C)c3)S(=O)(=O)c3ccccc32)cc1	i	i	nt	nt
CCOC(=O)c1cc(C(C)C)sc1NC(=O)COC(=O)CCS(=O)(=O)c1ccccc1	i	18µM*	-5%	4%
Cc1cc([N+](=O)[O-])ccc1NC(=O)CCC(=O)N1CCCCC1	i	i	9%	6%
COC(=O)c1cc(=O)n(CCc2ccc(OC)c(OC)c2)c(=Nc2ccc(F)c(Cl)c2)s1	?	21µM*	16µM*	?
COc1ccc(NC(=O)C(C)(C)Oc2ccc(Cl)cc2)cn1	i	15µM*	9%	5%
CCOc1ccc(C2=Nn3c(nnc3-c3ccccc3)SC2)cc1Cl	i	i	-10%	-5%
O=C(CN1C(=O)c2cccnc2Sc2ccccc21)Nc1cc(F)ccc1F	i	i	nt	nt
CCCCn1c(N)c(-c2nc3ccccc3s2)c2c([N+](=O)[O-])nn(CC)c(=O)c21	i	?	6%	3%
CCOc1cc(S(=O)(=O)Nc2ccc(CC)cc2)ccc1Cl	?	15µM*	?	?
CCS(=O)(=O)N1CCc2cc(C(=O)N3CCN(c4cccc(C(F)(F)F)c4)CC3)ccc21	16µM*	?	nt	nt
COC(=O)c1cccnc1-n1c(=O)c2cccnc2n(CC(=O)Nc2ccccc2F)c1=O	?	i	nt	nt
CN(Cc1ccccc1)C(=O)c1ccccc1NC(=O)c1ccccc1	i	23µM*	5%	3%
Cc1ccc(S(=O)(=O)/N=C(/Nc2c(C)n(C)n(-c3ccccc3)c2=O)c2ccc(Cl)cc2)cc1	i	i	3%	7%
Cn1c(=O)[nH]c(=O)c2c1nc1n2CCN1c1ccccc1	i	i	nt	nt
Cc1ccccc1NC(=O)c1cn(-c2ccccc2)nc1-c1ccccc1	i	i	15%	7%
Cc1c(Cl)cccc1-n1ncc(C(=O)Nc2ccc3c(c2)OCCO3)c1C1CCN(C(=O)OC(C)(C)C)CC1	i	i	nt	nt
COc1ccccc1C1CC(=O)Nc2cc(C)c(C)cc21 (configuration not stated)	16µM*	9.2µM*	?	6.5µM*
CN(C1CCCCC1)S(=O)(=O)c1ccc(=S)[nH]c1	i	15µM*	8%	9%
CN(C(=O)C(C)(C)C)[C@H]1C[C@H]2c3[nH]c4ccccc4c3CCN2C(=O)[C@H]1CO	i	i	-4%	0%
CCNC(=S)N1CCN(S(=O)(=O)c2cccc(C(F)(F)F)c2)CC1	i	23µM*	-6%	-2%
CCOc1ccc(S(=O)(=O)N2CCN(C(=O)C3CSC4(C)CCC(=O)N34)CC2)cc1 (configuration not stated)	i	?	8%	5%
CCC(C)CN1C(=O)CN(S(C)(=O)=O)CC1(C)C(=O)NCc1ccccc1 (configuration not stated)	i	i	16%	21%
O=C1CC(c2cccs2)Cc2nc(NCC3CCCO3)ncc21 (configuration not stated)	i	16µM*	12%	3%
COc1ccc(NC(=O)C2Cc3c(-c4ccc(NC(C)=O)cc4)ccnc3O2)cn1 (configuration not stated)	10µM*	?	?	?
CCCCSc1nnc2[nH]c(=O)cc(N)n12	i	8.2µM*	6%[9.24 µM]	-6%
SMILES	KB-3-1 cytotox	KB-V1 MDR tox	HT1080-NT tox	HT1080 IDH1KD tx
O=C(NCc1ccco1)c1cc(C(=O)C2CCCCC2)c[nH]1	i	10µM*	1%	-2%
COc1ccc2cc(-c3ccn[nH]3)ccc2c1	7.3µM*	?	-11%	-10%
Cc1cc(N2CCN(C(c3ccccc3)c3ccccc3)CC2)n2ncnc2n1	i	?	1%	-1%
COc1cc(C2C(C#N)=C(N)Oc3cc(O)ccc32)cc2c1OCO2 (configuration not stated)	?	?	?	21µM*
COc1ccc(C2CC(=O)c3cc(-c4nc(-c5ccc(Cl)cc5)cs4)c(=O)[nH]c3C2)cc1OC (configuration not stated)	i	i	nt	nt
N#CC(CC(=O)c1ccc(Cl)cc1)c1ccccc1 (configuration not stated)	i	16µM*	-2%	-4%
Cc1ccc(N2CCOCC2)c2c1C(=O)c1ccccc1C2=O	i	15µM*	-23%	?
COC1OC(COC(=O)c2ccccc2)C(OC(=O)c2ccccc2)C1OC(=O)c1ccccc1 (configuration not stated)	i	?	12%	14%
COc1cccc(/C=N/NC(=O)c2c(C)nc3ccc(Br)cn23)c1O	?	i	?	?
O=C(COC(=O)c1ccccc1)NC1CCCCCC1	i	i	-6%	-2%
CCOc1cc(CNCCSc2nnnn2-c2ccccc2)cc(Cl)c1OC	i	i	nt	nt
COc1ccc(CN(Cc2ccccc2)C(=O)Nc2ccccc2)cc1COc1ccc(NC(C)=O)cc1	nt	nt	2%	1%
CCOC(=O)/C(=C/c1ccc(OC(F)F)cc1)C1=Nn2c(nnc2-c2ccc(Cl)cc2)SC1	?	?	3.3µM*	3.7µM*
O=C(NNc1c2ccccc2nc2ccccc12)c1ccccc1O	i	21µM*	?	?
COc1ccccc1C1C(C(=O)Nc2ccccc2)=C(C)Nc2nc(-c3ccccc3)nn21 (configuration not stated)	i	i	nt	nt
COc1ccc(OC)c(C(=O)c2coc3ccc(O)cc23)c1	?	10µM*	?	?
C[N+](C)(C)c1ccc(/C=C/c2ccnc3ccccc23)cc1	18µM*	?	nt	nt

Bioassay records as filed in PubChem BioAssay.
